“And” between values parts separate entries of the source, which are not always exact repeats. Identical values can stand only once.
Test: basal RPMI8226 mitochondrial membrane potential changes, profiling panel, cell-based, JC-1 fluorescence, 24 h, 100 nL compound (AID 1169); further: test concentration not given here
Details: RPMI8226 myeloma, JC-1 mitochondrial potential fluorescence, higher = more signal

Row | SMILES | z-score
1 | COC(=O)C1=C(C)N(Cc2ccccc2)[C@]23O[C@](C(=O)OC)(C(=O)N2[C@@H]1c1ccccc1)[C@@H](C(=O)OC)[C@H]3C(=O)OC | -0.866 and 0.532
2 | CO[C@@H]1COC(=O)CC=C[C@H](C)COC(=O)[C@H](C)NC(=O)CC=C[C@H]1C | -0.0124
3 | COC(=O)C1=C(C)N(Cc2ccccc2)C2=C(C(C)=O)[C@H](c3ccccc3)[C@@](O)(C(=O)OC)C(=O)N2[C@@H]1c1ccccc1 | -0.938 and -0.592
4 | C[N+](C)(C)CCCCNC(=O)[C@H]1C[C@H]2C(=O)N[C@@H](CCCC[N+](C)(C)C)C(=O)N2[C@H]1c1cccc(OCCO)c1 | -0.117 and 0.49
5 | CCOC(=O)NN=C1C[C@@H](O)[C@@H](O)[C@@H]2[C@@H]3C(=O)N(Cc4ccc5c(c4)OCO5)C(=O)[C@@H]3CC[C@@H]12 | 0.612
6 | C[N+](C)(C)CCCCNC(=O)[C@H]1C[C@H]2C(=O)N[C@@H](CCCC[N+](C)(C)C)C(=O)N2[C@H]1c1ccc(O)cc1 | 0.629 and -0.808
7 | O=c1n(-c2ccccc2)c(=O)n2n1CC[C@@H]1C(=NOC[C@@H](O)COCc3ccco3)[C@H]3O[C@H]3[C@@H](O)[C@@H]12 | -0.135 and 0.0289
8 | C=C[C@@H](C)[C@H](O)c1ccc(O)c2ccccc12 | -0.333 and -0.269
9 | COC(=O)C1=C(C)N(Cc2ccccc2)C2=C(C(C)=O)C[C@@](O)(C(=O)OC)C(=O)N2[C@@H]1c1ccccc1 | 0.689 and -0.71
10 | CCC[C@@H]1C[C@@]1(CCC)[C@@H](NC(=O)c1ccc(-c2ccccc2)cc1)c1cccc(Cl)c1 | -0.256 and 0.137
11 | C=CCN(CCCC)C(=O)C1N(CCOCCO)C(=O)C2C(C(=O)O)C3C=CC21O3 (stereo unspecified) | 0.563 and 0.0271
